A selection follows.
aSyn UTR act – Activators via SNCA 5'UTR binding, MLPCN. AID 1814. actives 7.1% (n = 300,000). alpha-synuclein 5'UTR reporter, activators screen. activity score, % (tested at 7.5 µM), hits read low; in the data active means activity score below about -60%
An asterisk follows results filed as active.

SMILES	aSyn UTR act
Cc1nc2ccccc2c(=O)n1/N=C/c1ccccc1Cl	-90.5*
COCCCNc1nnc(Cc2ccc(Cl)cc2)c(=O)[nH]1	66.5
CCc1c(C(=O)OCc2ccccc2)[nH]c(C)c1C	-116.9*
O=C(Nc1ccccc1)c1ccc(C(=O)Nc2ccccc2)nc1	-182.0*
C1CCC(c2nn3c(-c4n[nH]c5c4CCC5)nnc3s2)CC1	56.2
Cn1cc(C(=O)N/N=C/c2c(O)ccc3ccccc23)ccc1=O	96.3
S=C(NCC1CCCO1)Nc1ccc(Cl)cc1Cl (stereo unspecified)	-87.4*
Cc1ccc(OCc2cc(C(=O)N3CCN(C)C[C@@H]3c3ccccc3)no2)cc1C	-106.3*
CCn1c(-c2cccnc2Cl)nc2cc(Cl)c(Cl)cc21	-118.7*
Cc1nn(-c2ccccc2)c(N)c1N=Nc1ccc2ccccc2c1	-241.6*
CCOC(=O)c1sc(=NC(=O)c2cccc(C)c2)n(C)c1C	-151.4*
CC(C)(C)c1ccc(OCc2ccc(C(=O)Nc3cccnc3)o2)cc1	-169.5*
O=C(Nc1ccc(F)cc1F)c1cc(-c2ccc3c(c2)OCO3)on1	-110.5*
Cc1csc(NC(=O)c2cccc(C)c2C)n1	-154.9*
COc1ccccc1-c1nnc(SCC(=O)N2CCOCC2)o1	-85.3*
Cc1ccccc1-c1nnc(-c2ccc(Cl)cc2)o1	-234.1*
CCN(CC)C(=O)c1cc(-c2ccc3c(c2)OCO3)on1	-132.0*
O=C(c1ccc(F)cc1)c1cc2ccccc2o1	-171.4*
NS(=O)(=O)c1ccc(N/N=C/c2cn(-c3ccccc3)nc2-c2cccs2)cc1	-91.5*
c1ccc(-c2nnc(-c3ccco3)o2)cc1	-137.4*
O=C(/C=C/Nc1ccc(Br)cc1F)c1ccco1	57.4
COC(=O)Cn1c(SCc2ccccc2)nc2ccccc21	-166.2*
Cc1cc2c(C)nc(-c3ccccc3)nc2o1	-167.3*
COc1ccc(NC(=S)Nc2cc(C)[nH]n2)cc1Cl	-124.6*
Cc1csc(NC(=O)c2cccnc2Cl)n1	-76.5*
SMILES	aSyn UTR act
COc1ccc(N2C(=O)CC(Sc3nc(C)cc(C)c3C#N)C2=O)cc1 (stereo unspecified)	-86.9*
Nc1c(-c2ccccc2)cnn1-c1cccc(C(F)(F)F)c1	-204.7*
CNC(=O)c1csc(-c2ccc(C)cc2)n1	-80.8*
COc1ccccc1/C=C/C(=O)NCCc1ccccn1	-91.7*
c1ccc(-c2csc(Nc3ncccn3)n2)cc1	-65.6*
COc1ccc2[nH]cc(C(=O)NCCc3ccccc3)c(=O)c2c1	-70.8*
Cc1cccc(NC(=O)c2cc(-c3cc(C)ccc3O)n[nH]2)c1	-226.9*
O=C(CSc1ccccc1)Nc1ccc(N2CCOCC2)cc1	-116.1*
O=C(Nc1ccc(C(=O)N2CCCC2)cc1)c1ccccc1F	-65.4*
Cc1ccc(C(=O)NC(=S)Nc2cccnc2Cl)cc1	-138.2*
CC(=O)N1CCN(c2ccc(NC(=O)c3cccc(Cl)c3)cc2)CC1	-122.1*
O=C(CCSc1ccc(Cl)cc1)N1CCN(c2ncccn2)CC1	-103.5*
COc1ccc2oc3ccc(OC)cc3c(=O)c2c1	-189.5*
COCC(C)n1c(C)cc(C(=O)CSc2nnnn2-c2ccc(O)cc2)c1C (stereo unspecified)	-81.6*
COc1ccc(-c2cc3ncc(-c4ccccc4)c(N)n3n2)cc1	-95.9*
COc1ccc2cc1Oc1ccc(cc1)CC1c3c(cc(OC)c4c3Oc3cc5c(cc3O4)CCNC5C2)CCN1C (stereo unspecified)	114.2
Cc1ccnc(NC(=O)c2cccc(S(=O)(=O)N3CCCc4ccccc43)c2)c1	-128.5*
Cc1cccc(NC(=S)NNC(=O)c2csc3c2CCCC3)c1	-125.3*
N#CCSc1ccc2nc(-c3ccccc3)cn2n1	-103.7*
O=C(NC(=S)Nc1ccc(F)cc1)C1CCCCC1	-62.5*
CCCCOC(=O)Nc1ccc(C(N)=O)cc1	-94.1*
COc1ccc2c(c1)c1nnc(SC)nc1n2C	-68.2*
Cc1ccc([N+](=O)[O-])cc1N/C=C/C(=O)c1ccco1	-138.4*
O=C(Oc1ccc(-c2nccc(-c3ccccn3)n2)cc1)c1cccc(C(F)(F)F)c1	-139.9*
O=C(Nc1ccc(Br)cc1)Nc1ccccc1Cl	-128.9*
SMILES	aSyn UTR act
CCC(C)Nc1nc(-c2ccc3c(c2)NC(=O)CO3)cs1 (stereo unspecified)	-112.4*
Cc1ccccc1-c1nnc(SCC(=O)N2CCCC2)o1	-135.3*
O=C(Nc1cc(F)c(Br)cc1F)c1ccc(Cl)cc1	-152.3*
CCOc1cccc2cc(-c3csc(NC(=O)CCC(=O)NCCCN4CCC(C)CC4)n3)c(=O)oc12	-76.2*
C/C=C/C=C/C(=O)Nc1nccs1	-77.4*
O=C(CCCN1C(=O)/C(=C/c2ccccc2Cl)SC1=S)NNC(=O)c1ccc(Cl)cc1Cl	71.3
Cc1cc(C)c(NC(=O)Nc2ccc3c(c2)OCO3)c(C)c1	-70.7*
C/C(NC(=O)c1cccs1)=C1\C(=O)C[C@@H]2[C@H]1C2(C)C	-117.6*
Cc1ccc(/C=N/NC(=O)NC2CCCCC2)o1	-65.5*
COc1ccc(/C=N/NC(=O)c2ccc[nH]2)cc1	-147.1*
CC1CC1C(=O)OCC(=O)Nc1ccc(N=Nc2ccccc2)cc1 (stereo unspecified)	-107.2*
CCOC(=O)C1=C(CSc2nc(-c3ccccc3)ccc2C#N)OC(N)=C(C#N)C1c1ccccc1 (stereo unspecified)	-103.3*
COc1cccc(C(=O)Nc2nc3ccccc3s2)c1	-108.3*
CC(=O)N1CCc2cc(N=NC3=C(O)CCCC3=O)ccc21	-100.2*
O=C(NC(=S)Nc1ccccc1)c1cccs1	-147.2*
COC(=O)c1ccc(NC(=O)c2cc3sccc3n2C)cc1	-78.9*
CCN1CCN(C(=O)/C=C/c2c(F)cccc2Cl)CC1	-90.0*
CCc1ccc2oc(-c3cccc(NC(=O)c4cccnc4)c3)nc2c1	-166.8*
COc1cccc(-c2nc(N3CCN(C)CC3)c3ccccc3n2)c1O	-165.0*
COc1ccc(C2Nc3ccccc3C(=O)N2c2ccc(C)cc2)cc1Cn1cc([N+](=O)[O-])cn1 (stereo unspecified)	-86.6*
COc1ccccc1C(=O)Nc1nc2cc3c(cc2s1)OCO3	-122.1*
C(=N\Nc1ccc2ccccc2n1)/c1ccc2c(c1)OCCO2	108.4
CC(C)c1ccccc1-n1c(SCC(=O)c2ccc3c(c2)NC(=O)CO3)nc2ccccc2c1=O	51.4
COc1ccc(C(=O)/C=C/c2ccccc2OC)c(OC(=O)c2ccc([N+](=O)[O-])cc2)c1	-332.2*
Cc1ccc2[nH]c3c(NCc4ccco4)ncnc3c2c1	-203.0*
SMILES	aSyn UTR act
COc1ccccc1C(=O)Nc1nnc(-c2ccco2)s1	-167.9*
COCCNC(=O)c1cc(-c2cccc(OC)c2)on1	-85.1*
O=C(COc1ccccc1)Nc1nc2c(s1)CCCC2	-87.8*
Cc1cnc(C(=O)Nc2ccc(F)c(F)c2)cn1	-132.9*
COc1ccc(OC(=O)c2c(C)nn(-c3ccccc3)c2C)cc1	-103.4*
COc1cc(C(=O)Nc2ccc(N(C)C)cc2)cc(OC)c1OC	-98.9*
Cc1[nH]c2ccccc2c1C(=O)CSc1ccccn1	-68.0*
Cc1cccc(OCC(=O)O/N=C(\N)c2ccccn2)c1	-115.6*
COc1cccc(NC(=O)C2COc3ccccc3O2)c1 (stereo unspecified)	-200.9*
COc1ccc(CCn2nc(C)c([N+](=O)[O-])c2C)cc1	-101.0*

Screening results deposited in PubChem BioAssay by Broad Institute.
